Source: ChEMBL document CHEMBL3988442, “University of Dundee, Small-Polar-MMV Screening Library” (2021)
For part of these data: Potency and affinity values are given separately.

Experiments:
Set-up in all cases: scale not given: direction of the effect not stated beside the values
[1] = biological target: Protein translocase subunit SecA (Escherichia coli (strain K12)) (UniProt P10408); assay: Assay to Identify E. coli SecA ATPase Inhibitors; type: functional; details: 30 µM
[2] = biological target: T1, Ubiquitin-activating enzyme e1, putative (Leishmania donovani (strain BPK282A1)) (UniProt E9BSI1); assay: Leishmania donovani Ubiquitin Activating Enzyme (LdE1); type: functional; details: 30 µM
T1 sequence (whole entry): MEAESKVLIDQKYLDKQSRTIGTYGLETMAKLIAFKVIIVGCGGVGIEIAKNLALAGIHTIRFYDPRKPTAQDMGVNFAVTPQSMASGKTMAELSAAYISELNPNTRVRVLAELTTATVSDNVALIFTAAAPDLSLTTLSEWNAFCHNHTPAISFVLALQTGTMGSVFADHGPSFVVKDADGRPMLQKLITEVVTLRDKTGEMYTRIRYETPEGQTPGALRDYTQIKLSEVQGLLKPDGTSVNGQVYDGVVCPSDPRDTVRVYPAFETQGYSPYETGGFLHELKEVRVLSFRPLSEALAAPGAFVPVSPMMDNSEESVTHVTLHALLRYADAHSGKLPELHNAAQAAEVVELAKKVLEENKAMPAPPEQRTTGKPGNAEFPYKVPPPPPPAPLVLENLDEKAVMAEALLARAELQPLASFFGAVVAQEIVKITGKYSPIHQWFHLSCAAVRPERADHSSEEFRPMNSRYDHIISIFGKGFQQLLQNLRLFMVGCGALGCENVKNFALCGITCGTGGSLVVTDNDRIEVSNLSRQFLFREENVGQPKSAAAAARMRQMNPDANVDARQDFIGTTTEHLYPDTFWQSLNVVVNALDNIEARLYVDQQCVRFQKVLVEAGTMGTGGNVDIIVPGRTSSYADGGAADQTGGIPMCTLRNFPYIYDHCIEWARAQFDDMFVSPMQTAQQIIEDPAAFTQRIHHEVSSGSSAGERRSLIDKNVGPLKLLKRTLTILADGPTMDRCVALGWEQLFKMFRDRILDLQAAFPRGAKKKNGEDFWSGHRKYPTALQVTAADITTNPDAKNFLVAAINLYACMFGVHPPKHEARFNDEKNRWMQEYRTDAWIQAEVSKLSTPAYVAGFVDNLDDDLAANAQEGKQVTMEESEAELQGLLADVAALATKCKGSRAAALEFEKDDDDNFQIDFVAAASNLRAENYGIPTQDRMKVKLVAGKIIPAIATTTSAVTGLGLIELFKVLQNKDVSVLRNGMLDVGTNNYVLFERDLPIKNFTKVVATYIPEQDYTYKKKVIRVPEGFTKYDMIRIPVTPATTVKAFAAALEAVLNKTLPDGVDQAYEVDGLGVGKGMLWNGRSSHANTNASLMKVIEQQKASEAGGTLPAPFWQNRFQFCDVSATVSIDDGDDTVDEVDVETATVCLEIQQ

[3] = biological target: T2, Aspartate--tRNA(Asp/Asn) ligase (Mycobacterium tuberculosis (strain ATCC 25618 / H37Rv)) (UniProt P9WFW3); assay: Assay for Asp RNA synthetase-1 from Mycobacterium tuberculosis; type: functional; details: 30 µM; also: in the data most compounds retested in dose-response had high values
T2 sequence (whole entry): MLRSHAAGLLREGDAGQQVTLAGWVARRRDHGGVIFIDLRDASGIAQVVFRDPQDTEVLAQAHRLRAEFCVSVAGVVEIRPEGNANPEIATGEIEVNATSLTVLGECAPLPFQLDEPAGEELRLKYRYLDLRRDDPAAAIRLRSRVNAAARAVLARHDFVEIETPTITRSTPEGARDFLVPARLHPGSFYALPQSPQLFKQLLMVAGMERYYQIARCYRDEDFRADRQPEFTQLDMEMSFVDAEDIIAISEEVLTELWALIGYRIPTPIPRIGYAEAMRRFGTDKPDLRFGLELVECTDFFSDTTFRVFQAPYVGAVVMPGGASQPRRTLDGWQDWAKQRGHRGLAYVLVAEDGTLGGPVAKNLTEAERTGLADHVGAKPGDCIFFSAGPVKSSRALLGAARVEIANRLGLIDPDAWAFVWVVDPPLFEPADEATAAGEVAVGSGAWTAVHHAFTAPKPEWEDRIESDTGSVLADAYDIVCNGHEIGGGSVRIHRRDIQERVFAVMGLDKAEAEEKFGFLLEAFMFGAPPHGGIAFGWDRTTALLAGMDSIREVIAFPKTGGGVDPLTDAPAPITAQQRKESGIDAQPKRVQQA

[4] = biological target: AMP-activated protein kinase, AMPK (Homo sapiens) (UniProt P54646+O43741+P54619+Q9UGJ0+Q9Y478+Q13131+Q9UGI9); assay: AMP-dependent Kinase enzyme assay. An in vitro enzyme assay that detects ADP turnover that is directly proportional to AMPK activity. This uses naive AMPK that is activated during the assay with MK-8722; type: functional; details: 30 µM
[5] = biological target: Sialic acid-binding Ig-like lectin 9 (Homo sapiens) (UniProt Q9Y336); assay: Hs-Siglec9 ALPHAscreen SOP 20170721; details: 10 µM
Chain of Sialic acid-binding Ig-like lectin 9 (Homo sapiens) (Q9Y336 whole entry): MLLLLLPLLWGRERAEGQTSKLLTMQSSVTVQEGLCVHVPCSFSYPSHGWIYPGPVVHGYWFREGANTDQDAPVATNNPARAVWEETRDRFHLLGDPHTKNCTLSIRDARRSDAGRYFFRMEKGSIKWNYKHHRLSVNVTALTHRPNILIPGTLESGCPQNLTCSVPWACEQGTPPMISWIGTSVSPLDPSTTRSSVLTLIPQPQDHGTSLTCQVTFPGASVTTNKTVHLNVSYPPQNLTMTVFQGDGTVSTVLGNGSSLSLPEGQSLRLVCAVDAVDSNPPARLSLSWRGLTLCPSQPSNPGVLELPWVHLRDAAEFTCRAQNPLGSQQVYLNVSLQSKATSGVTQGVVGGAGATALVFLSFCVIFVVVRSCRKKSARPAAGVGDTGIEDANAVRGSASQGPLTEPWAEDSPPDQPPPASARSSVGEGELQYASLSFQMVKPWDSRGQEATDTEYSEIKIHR

[6] = tested on: Trypanosoma cruzi; assay: Trypanosoma cruzi phosphomannomutase and mannose-1-phosphate guanylyltransferase assay; type: functional; details: 10 µM
[7] = biological target: T3, Arginase-2, mitochondrial (Homo sapiens) (UniProt P78540); assay: in vitro enzyme assay to detect the production of urea directly proportional to the activity of Arginase II; type: functional; details: 33.3 µM; also: in the data most compounds retested in dose-response had high values
T3 sequence (whole entry): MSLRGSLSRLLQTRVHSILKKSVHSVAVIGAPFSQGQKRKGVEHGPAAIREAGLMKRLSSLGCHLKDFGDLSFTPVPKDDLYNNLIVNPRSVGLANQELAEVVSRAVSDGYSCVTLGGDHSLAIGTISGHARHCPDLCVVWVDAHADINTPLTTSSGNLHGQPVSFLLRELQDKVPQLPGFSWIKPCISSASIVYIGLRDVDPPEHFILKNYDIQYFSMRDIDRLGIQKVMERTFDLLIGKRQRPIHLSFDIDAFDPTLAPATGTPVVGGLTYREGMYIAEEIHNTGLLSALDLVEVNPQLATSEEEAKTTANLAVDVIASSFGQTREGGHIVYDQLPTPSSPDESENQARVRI

[8] = biological target: T4, Proteasome subunit beta (Trypanosoma cruzi) (UniProt O96673); assay: Trypanosoma cruzi proteasome chymotrypsin-like activity (TcProtChymo) assay.; also: in the data most compounds retested in dose-response had high values; type: functional; details: 9.37 µM
T4 sequence (whole entry): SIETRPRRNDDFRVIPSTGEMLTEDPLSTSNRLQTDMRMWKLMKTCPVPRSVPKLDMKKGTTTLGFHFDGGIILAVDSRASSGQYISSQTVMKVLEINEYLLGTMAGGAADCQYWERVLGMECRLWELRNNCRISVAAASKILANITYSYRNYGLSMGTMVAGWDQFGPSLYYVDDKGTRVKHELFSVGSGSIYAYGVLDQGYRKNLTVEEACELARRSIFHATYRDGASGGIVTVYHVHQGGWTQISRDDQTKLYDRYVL

[9] = organism: Homo sapiens; assay: To identify inhibition of the IFN signalling (Jak-Stat) pathway via expression of an eGFP reporter gene under the control of an IFN-stimulated response element (ISRE) containing MxA promoter.; type: functional; details: 30 µM
[10] = biological target: Shiga toxin 2 (Escherichia coli O157:H7) (UniProt P09385+P09386); assay: E. coli 0.157:H7 Shiga Toxin SOP - stx2 screening assay; type: functional; details: 30 µM
[11] = biological target: T5, Tyrosyl-tRNA synthetase, putative (Trypanosoma cruzi (strain CL Brener)) (UniProt Q4DSP6); assay: Trypanosoma cruzi tyrosyl tRNA synthetase (TcYRS) _High Tyrosine SOP; type: functional; details: 30 µM; also: in the data most compounds retested in dose-response had high values
T5 sequence (whole entry): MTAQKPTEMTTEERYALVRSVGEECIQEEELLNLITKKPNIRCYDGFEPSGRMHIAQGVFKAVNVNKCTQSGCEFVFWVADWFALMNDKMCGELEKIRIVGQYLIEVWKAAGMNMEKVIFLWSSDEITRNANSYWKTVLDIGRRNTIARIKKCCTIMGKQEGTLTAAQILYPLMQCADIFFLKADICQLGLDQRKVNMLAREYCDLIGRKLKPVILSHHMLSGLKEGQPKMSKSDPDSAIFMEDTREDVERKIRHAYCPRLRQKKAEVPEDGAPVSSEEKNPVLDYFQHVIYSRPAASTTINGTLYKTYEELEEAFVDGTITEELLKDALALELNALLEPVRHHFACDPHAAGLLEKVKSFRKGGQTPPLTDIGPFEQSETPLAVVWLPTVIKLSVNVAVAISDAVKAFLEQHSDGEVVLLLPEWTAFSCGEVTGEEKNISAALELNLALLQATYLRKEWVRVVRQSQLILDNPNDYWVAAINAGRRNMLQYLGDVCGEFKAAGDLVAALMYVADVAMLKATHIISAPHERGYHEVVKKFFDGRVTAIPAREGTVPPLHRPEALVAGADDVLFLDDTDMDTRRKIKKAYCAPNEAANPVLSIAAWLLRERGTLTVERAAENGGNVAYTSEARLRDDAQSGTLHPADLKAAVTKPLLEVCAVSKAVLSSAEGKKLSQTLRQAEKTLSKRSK

[12] = biological target: T5, Tyrosyl-tRNA synthetase, putative (Trypanosoma cruzi (strain CL Brener)); assay: Trypanosoma cruzi tyrosyl tRNA synthetase (TcYRS) SOP; type: functional; details: 30 µM
[13] = biological target: Chromo domain-containing protein 1 (Saccharomyces cerevisiae (strain ATCC 204508 / S288c) (Baker's yeast)) (UniProt P32657); assay: ScCHD-1 Enzyme Inhibition Assay; type: functional; details: 30 µM; also: in the data most compounds retested in dose-response had high values
Chain of Chromo domain-containing protein 1 (Saccharomyces cerevisiae (strain ATCC 204508 / S288c) (Baker's yeast)) (P32657 whole entry, the tested form may be a part): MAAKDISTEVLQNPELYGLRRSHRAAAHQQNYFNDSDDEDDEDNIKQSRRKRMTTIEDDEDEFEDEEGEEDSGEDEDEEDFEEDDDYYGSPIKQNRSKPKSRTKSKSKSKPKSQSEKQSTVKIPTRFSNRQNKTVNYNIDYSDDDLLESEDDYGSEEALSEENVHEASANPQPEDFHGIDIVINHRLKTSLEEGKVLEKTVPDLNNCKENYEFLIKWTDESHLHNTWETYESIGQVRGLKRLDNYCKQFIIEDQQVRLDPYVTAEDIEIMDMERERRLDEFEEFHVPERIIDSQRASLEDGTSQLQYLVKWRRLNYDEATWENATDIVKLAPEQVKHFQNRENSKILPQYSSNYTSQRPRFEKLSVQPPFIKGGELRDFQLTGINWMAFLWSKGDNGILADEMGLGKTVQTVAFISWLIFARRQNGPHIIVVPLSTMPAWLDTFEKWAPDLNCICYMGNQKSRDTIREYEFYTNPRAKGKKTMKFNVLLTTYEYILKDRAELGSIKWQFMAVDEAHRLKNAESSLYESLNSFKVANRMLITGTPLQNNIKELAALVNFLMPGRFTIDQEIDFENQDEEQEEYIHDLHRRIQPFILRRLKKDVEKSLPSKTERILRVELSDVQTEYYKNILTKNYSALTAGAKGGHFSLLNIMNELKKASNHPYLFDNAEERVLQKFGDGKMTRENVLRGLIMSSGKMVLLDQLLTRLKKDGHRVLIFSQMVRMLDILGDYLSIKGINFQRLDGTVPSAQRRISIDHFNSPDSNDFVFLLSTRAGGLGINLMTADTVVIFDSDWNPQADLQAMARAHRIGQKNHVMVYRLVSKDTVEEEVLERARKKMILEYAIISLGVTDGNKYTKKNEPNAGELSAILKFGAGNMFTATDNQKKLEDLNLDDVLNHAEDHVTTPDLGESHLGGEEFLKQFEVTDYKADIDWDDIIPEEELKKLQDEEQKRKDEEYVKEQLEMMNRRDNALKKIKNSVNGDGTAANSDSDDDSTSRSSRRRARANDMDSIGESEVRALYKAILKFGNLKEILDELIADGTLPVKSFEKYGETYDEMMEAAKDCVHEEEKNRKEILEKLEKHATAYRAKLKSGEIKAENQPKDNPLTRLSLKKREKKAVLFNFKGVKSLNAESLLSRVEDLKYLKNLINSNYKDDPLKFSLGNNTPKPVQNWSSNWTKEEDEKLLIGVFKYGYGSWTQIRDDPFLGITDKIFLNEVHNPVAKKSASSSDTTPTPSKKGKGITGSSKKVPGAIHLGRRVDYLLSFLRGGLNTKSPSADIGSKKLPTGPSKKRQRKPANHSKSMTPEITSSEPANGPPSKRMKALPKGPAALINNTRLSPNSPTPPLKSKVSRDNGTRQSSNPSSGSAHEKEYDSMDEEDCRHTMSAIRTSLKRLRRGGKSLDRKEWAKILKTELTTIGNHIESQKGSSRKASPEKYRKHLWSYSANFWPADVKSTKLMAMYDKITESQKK

Chain of Protein translocase subunit SecA (Escherichia coli (strain K12)) (P10408 whole entry): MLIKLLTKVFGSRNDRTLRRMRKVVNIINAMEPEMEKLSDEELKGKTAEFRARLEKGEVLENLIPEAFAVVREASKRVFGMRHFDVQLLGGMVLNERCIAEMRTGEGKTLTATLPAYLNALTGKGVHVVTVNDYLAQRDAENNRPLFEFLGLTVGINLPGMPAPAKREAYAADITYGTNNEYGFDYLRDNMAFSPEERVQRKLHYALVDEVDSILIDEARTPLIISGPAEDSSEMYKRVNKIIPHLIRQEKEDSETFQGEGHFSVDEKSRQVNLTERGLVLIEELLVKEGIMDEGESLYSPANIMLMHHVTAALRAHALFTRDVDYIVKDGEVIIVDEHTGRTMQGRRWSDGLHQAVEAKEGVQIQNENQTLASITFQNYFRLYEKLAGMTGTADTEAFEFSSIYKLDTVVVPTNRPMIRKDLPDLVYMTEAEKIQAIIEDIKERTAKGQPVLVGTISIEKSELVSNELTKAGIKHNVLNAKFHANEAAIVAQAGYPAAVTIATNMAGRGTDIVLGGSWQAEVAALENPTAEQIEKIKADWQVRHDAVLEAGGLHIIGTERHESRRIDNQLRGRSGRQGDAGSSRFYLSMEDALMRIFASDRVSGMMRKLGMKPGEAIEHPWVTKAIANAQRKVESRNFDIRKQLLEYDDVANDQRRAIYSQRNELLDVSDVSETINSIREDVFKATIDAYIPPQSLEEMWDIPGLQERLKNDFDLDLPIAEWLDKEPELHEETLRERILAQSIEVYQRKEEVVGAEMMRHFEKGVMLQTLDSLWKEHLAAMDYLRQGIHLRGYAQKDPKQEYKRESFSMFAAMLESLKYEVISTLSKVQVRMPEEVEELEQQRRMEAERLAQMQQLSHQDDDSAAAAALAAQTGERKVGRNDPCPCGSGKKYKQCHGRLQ

| SMILES | Percent Effect [1] [%] | Percent Effect [2] [%] | Percent Effect [3] [%] | Percent Effect [4] [%] | Percent Effect [5] [%] | Percent Effect [6] [%] | Percent Effect [7] [%] | Percent Effect [8] [%] | Percent Effect [9] [%] | Percent Effect [10] [%] | Percent Effect [11] [%] | Percent Effect [12] [%] | Percent Effect [13] [%] |
| --- | --- | --- | --- | --- | --- | --- | --- | --- | --- | --- | --- | --- | --- |
| O=C(Cc1ccccn1)N1CCN2C[C@H](Oc3cccc(F)c3)C[C@H]2C1 | -3.38 | 0 | 9.34 | 1.39 | -4.03 | 1.07 | -1.59 | 1.84 | 18.6 | -10.5 | -2.16 | -5.13 | -1.68 |
| Cc1ncccc1OCC(=O)N1CCN[C@H]2CS(=O)(=O)C[C@H]21 | -6.4 | 10.8 | 7.97 | -4.66 | 0.713 | 0.489 | 4.71 | 14.2 | -4.73 | 11.7 | 9.68 | 18.5 | -1.55 |
| CC(Cc1c(F)cccc1F)NC(=O)Nc1cnn(CC(N)=O)c1 (configuration not stated) | -4.08 | 21.5 | -0.509 | -1.23 | -0.0747 | 0.513 | -1.07 | 19.7 | 15 | -36.4 | 3.12 | 17.7 | -23.1 |
| COCCN1CCC2(COCc3cnc(N4CCOCC4)nc32)C1 (configuration not stated) | -9.09 | 2.67 | -3.07 | 7.61 | -2.45 | -5.91 | -2.1 | 2.03 | 21.1 | -12 | -4.25 | -1.28 | -8.27 |
| c1csc(CN2CC[C@H]3C[C@H](c4ccncn4)O[C@@H]3C2)c1 | 2.89 | 13 | 2.7 | 9.99 | -6.78 | -7.99 | 5.81 | 19.7 | 13.8 | -7.55 | 2.12 | 6.41 | -8.13 |
| O=C(Cc1cccs1)N1C[C@@H]2OCCN(CC3CCCC3)[C@@H]2C1 | -3.05 | 11 | -2.94 | -0.507 | 19.2 | 1.59 | -6.79 | 4.37 | -10.9 | 13.2 | 4.17 | 6.17 | -1.65 |
| CN(C)c1ncc2c(n1)C1(CCN(Cc3ccccc3)C1)COC2 (configuration not stated) | -2.14 | -5.48 | -5.72 | 3.1 | 1.95 | 2.78 | 1.2 | 10.9 | -0.512 | -67 | 5.21 | 3.7 | -6.91 |
| O=C(NC1CCC1)[C@@H]1C[C@@H]2CCN(Cc3ccncc3)C[C@H]2O1 | -4.4 | 8 | -3.87 | 0.172 | 2.75 | 5.79 | -52.1 | 8.21 | 21.8 | 1.98 | 4.17 | 12.5 | -8.66 |
| c1cc(CO[C@@H]2CC[C@H]3[C@H]2OCCN3CC2CCOCC2)ccn1 | 1.51 | 16.2 | 5.55 | 7.58 | -13.8 | -4.79 | -0.319 | 3.51 | 45.1 | -7.6 | 2.16 | 10.3 | -9.05 |
